Results with a measured potency or affinity are listed apart.
Legend:
Staphylococcus aureus = conditions: Concentration 32 ug.mL-1;; ASSAY_TEST Inhibition of Bacterial Growth; detection method Absorption (OD600); MEDIA CAMHB; plate type 384well; NBS; CORNING #3640; time 18 hr
Escherichia coli = conditions: Concentration 32 ug.mL-1;; ASSAY_TEST Inhibition of Bacterial Growth; detection method Absorption (OD600); MEDIA CAMHB; plate type 384well; NBS; CORNING #3640; time 18 hr

| Structure (SMILES) | Inhibition (Staphylococcus aureus) | Inhibition (Escherichia coli) |
| --- | --- | --- |
| O=c1n(Cc2cc(F)cc(F)c2)nc2ccc(-c3ccccc3)nn12 | 8.62% | -1.58% |
| CCOC(=O)c1ccccc1NC(=O)Cn1nc2ccc(C(=O)Nc3ccc(OC)cc3)cn2c1=O | 0.2% | -8.03% |
| CCC(C)NC(=O)c1ccc2c(=O)n(CCC(C)C)c3nn(CC#N)c(=O)n3c2c1 (stereo not drawn) | 11.05% | -1.24% |
| COc1cc(NC(=O)C(C)Sc2nnc3c(=O)n(-c4ccc(C)c(C)c4)ccn23)cc(OC)c1 (stereo not drawn) | -0.67% | -10.24% |
| COc1ccc(NC(=O)CSc2nnc3c(=O)n(-c4cccc(OC)c4)ccn23)cc1 | 14.04% | -12.03% |
| CC(C)c1nnc2c(=O)n(CC(=O)Nc3cccc(C#N)c3)c3ccccc3n12 | 14.89% | 2.48% |
| CC(C)c1ccc(NC(=O)Cn2nc3c(N4CCCCC4)nccn3c2=O)cc1 | -8.03% | -4.05% |
| CCCn1c(=O)c2sccc2n2c(=O)n(Cc3ccc(Cl)cc3)nc12 | 1.51% | -6.17% |
| COc1cccc(-n2ccn3c(SCC(=O)NCc4ccco4)nnc3c2=O)c1 | 13.02% | -1.73% |
| COc1cccc(Oc2nccn3c(=O)n(CC(=O)NCc4ccccc4Cl)nc23)c1 | 11.84% | 2.87% |
| O=C(Cn1nc2c(N3CCOCC3)nccn2c1=O)Nc1ccc(Cl)cc1F | 8.72% | 5.15% |
| Cc1cc2nn(CC(=O)Nc3ccc(F)cc3F)c(=O)n2c(Nc2ccc(C)c(F)c2)n1 | 8.31% | -0.48% |
| COC(=O)c1ccc(CN(c2cccc(C)c2)S(=O)(=O)c2cccn3c(C)nnc23)o1 | 5.77% | -6.24% |
| Cc1ccc(Nc2cc(C)n3c(=O)n(Cc4cc(=O)n5ccccc5n4)nc3n2)cc1F | 9.94% | -6.14% |
| COc1ccc(CNC(=O)Cn2nc3c(Sc4ccc(C)cc4C)nccn3c2=O)cc1 | 6.57% | -1.79% |
| Cc1ccc(NC(=O)Cn2nc3ccc(SC4CCCCC4)nn3c2=O)cc1C | -6.2% | -13.15% |
| CC(C)NC(=O)CSc1nnc2c(=O)n(-c3ccccc3)ccn12 | -3.39% | 1.35% |
| Cc1ccc(Oc2nc3ccccc3n3c(=O)n(CC(=O)Nc4ccccc4C(F)(F)F)nc23)cc1 | 11.78% | 1.07% |
| O=c1n(Cc2ccc3c(c2)OCO3)nc2c(S(=O)(=O)N3CCCCC3)cccn12 | 10.75% | 1.46% |
| COc1ccc(-c2cc3c4nn(CC(=O)Nc5cccc(C(C)=O)c5)c(=O)n4ccn3n2)cc1 | -6.93% | -6.63% |
| CC(C)c1nnc2c(=O)n(CC(=O)Nc3ccc(F)cc3)c3ccccc3n12 | 20.52% | 5.44% |
| Cc1ccc(F)cc1NC(=O)CSc1nnc2ccc(C(=O)Nc3cccc(F)c3)cn12 | 13.04% | 0.82% |
| Cc1ccc(NC(=O)CSc2nnc3c4cc(-c5ccccc5)nn4ccn23)c(C)c1 | -9.27% | -11.37% |
| COc1ccc(-c2cc3c4nnc(SCC(=O)NCc5cccc(OC)c5OC)n4ccn3n2)cc1 | 4.12% | -5.71% |
| Cc1ccc(-c2ccc3nn(CC(=O)NC4CCCCC4)c(=O)n3n2)cc1C | 8.8% | 0.07% |

| Structure (SMILES) | Inhibition (Staphylococcus aureus) | Inhibition (Escherichia coli) |
| --- | --- | --- |
| Cc1ccc(-c2cc3c4nnc(SCC(=O)Nc5ccccc5Br)n4ccn3n2)cc1 | 1.85% | -3.11% |
| COc1ccc(CNC(=O)CSc2nnc3c4cc(-c5ccc(C)cc5)nn4ccn23)cc1 | 4.45% | -3.09% |
| COc1cc(NC(=O)Cn2nc3c4c5c(sc4ncn3c2=O)CCCC5)cc(OC)c1 | -0.84% | -8.54% |
| COc1ccccc1N1CCN(C(=O)CSc2nnc3c(=O)n(-c4ccccc4)ccn23)CC1 | 3.83% | -6.8% |
| Cc1ccccc1Oc1nccn2c(=O)n(CC(=O)Nc3cc(F)ccc3F)nc12 | 11.37% | -2.39% |
| CCOc1ccc(-n2ccn3c(SCC(=O)Nc4cccc(CC)c4)nnc3c2=O)cc1 | -2.86% | -8.29% |
| O=C(Cn1nc2c(Sc3ccccc3)nccn2c1=O)Nc1cc(F)ccc1F | 0.01% | -13.52% |
| CCOc1ccccc1CNC(=O)CCc1nnc2ccc(-c3ccccc3)nn12 | 9.42% | -2.56% |
| CCOC(=O)c1ccc(NC(=O)Cn2nc3ccc(SCc4ccc(Cl)cc4)nn3c2=O)cc1 | -0.24% | -11.17% |
| Cc1cc(C)c(NC(=O)Cn2nc3ccc(SC(C)(C)C)nn3c2=O)c(C)c1 | 11.62% | -0.74% |
| CCc1ccc(NC(=O)Cn2nc3c4cc(-c5ccc(Cl)cc5)nn4ccn3c2=O)cc1 | 10.21% | 3.59% |
| COc1ccc(-c2cc3c4nn(CC(=O)Nc5cccc(OC)c5)c(=O)n4ccn3n2)cc1 | -3.02% | -0.95% |
| Cc1cc(C)c(NC(=O)CSc2nnc3c4cc(-c5ccccc5)nn4ccn23)c(C)c1 | 6.45% | -2.49% |
| COc1cccc(NC(=O)Cn2nc3ccc(-c4ccc(C)c(C)c4)nn3c2=O)c1 | -14.65% | -17.62% |
| Cc1cc(C)c(NC(=O)Cn2c(=O)c3nnc(C(C)C)n3c3ccccc32)c(C)c1 | 15.71% | 3.04% |
| CCc1ccc(NC(=O)Cn2nc3ccc(SC4CCCCC4)nn3c2=O)cc1 | 16.16% | 2.08% |
| COC(=O)c1cccc(NC(=O)Cn2nc3c(Sc4ccc(C)cc4C)nccn3c2=O)c1 | 10.39% | -5.72% |
| Cc1cccc(NC(=O)CSc2nnc3c4cc(-c5ccccc5)nn4ccn23)c1C | -15.85% | -6.36% |
| Cc1ccc(-c2ccc3nnc(CCC(=O)NCc4cccc(Br)c4)n3n2)cc1C | 4.83% | -5.02% |
| Cc1cc(C)c(NC(=O)Cn2nc3ccc(Sc4cccc(F)c4)nn3c2=O)c(C)c1 | 3.74% | -5.92% |
| CC(C)Cn1c(=O)c2sccc2n2c(=O)n(Cc3ccc(Cl)cc3)nc12 | -2.34% | 0.89% |
| CCc1ccccc1Sc1nccn2c(=O)n(CC(=O)Nc3ccc(C)cc3)nc12 | 2.48% | -9.52% |
| COc1ccc(-c2cc3c4nn(CC(=O)Nc5ccc(C)c(F)c5)c(=O)n4ccn3n2)cc1 | 0.97% | 2.58% |
| O=C(Cn1nc2c(Sc3cccc(F)c3)nccn2c1=O)Nc1cccc(Br)c1 | 3.89% | 0.56% |

From ChEMBL document CHEMBL4513146, “CO-ADD screening of Karazin Kharkiv National University (Ukraine) compounds”
